Data on 51 molecules can be found in PubChem BioAssay AID686978 (National Center for Advancing Translational Sciences (NCATS), 2013).

Hit rate of the full screen: of about 420,000 compounds, about 64,000 (15%) were called active. Inconclusive results (about 27%) are left out. A selection follows. Values without a mark were called inactive. Calls come from the whole dose curve; as a rule, active = well fitted inhibition curve with a large enough effect; inconclusive = small, poorly fitted or top-dose-only effect; inactive = flat fitted curve, though single readings scatter.
% is set by controls: 0 for no effect and ±100 for the full control effect; potency is the fitted concentration of half-maximal effect.

This assay can be described thus: qHTS for Inhibitors of human tyrosyl-DNA phosphodiesterase 1 (TDP1): qHTS in cells in absence of CPT. Note: nearly all actives have a fitted effect of over 55% in size. Particulars: DT40 Tdp1-/- hTDP1 cells, no CPT, ATP luminescence, 48 h; activity change, negative = growth inhibition: at 46.2 µM (top of the series). In a few lines:
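Chicken DT40 Tdp1-/- cells stably complemented with human TDP1 were seeded at 400 cells/well with DMSO in place of 20 nM camptothecin. After compound pinning, cells grew at least 48 hr at 37 °C; viability read by CellTiter-Glo luminescence.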
A general note: qHTS replaces the single test concentration by a dilution series.
Take `CC(Sc1nncn1C)C(=O)NCCC1=CCCCC1` (stereo unspecified): the “activity change, negative = growth inhibition” value is -19.3%.

`COc1cccc(C(=O)Nc2ccc(N3CCCC3)cc2)c1`: the Potency was 8.2 µM (active).

Regarding `C[C@H](CO)N1C[C@H](C)[C@@H](CN(C)Cc2ccc3c(c2)OCO3)OCc2cnnn2CCCC1=O`, the “activity change, negative = growth inhibition” value is -4.82%.

Consider `Cc1nc(C(F)(F)F)ccc1C(=O)N1CCC1(C)C(=O)NS(=O)(=O)c1ccc(F)cc1F` (stereo unspecified), for which the “activity change, negative = growth inhibition” value was 11.3%.

For `CN(CCc1ccccn1)C(=O)c1ccc(OC2CCN(Cc3ccccn3)CC2)cc1`, the “activity change, negative = growth inhibition” value was -9.13%.

In the case of `CC(=O)c1sc(N2C(=O)c3oc4ccccc4c(=O)c3C2c2ccc(C)cc2)nc1C` (stereo unspecified), the “activity change, negative = growth inhibition” value was 1.93%.

On to `Cc1ccc(-c2ccnc3nc(Sc4ncc(C(F)(F)F)cc4Cl)nn23)cc1`, for which the “activity change, negative = growth inhibition” value is -13.8%.

Consider `CC1=C(C(=O)OCc2ccccc2)C(c2ccc(C(F)(F)F)cc2)NC(=O)N1CCCCCC(=O)O` (stereo unspecified), for which the “activity change, negative = growth inhibition” value was -0.318%.

Turning to `Cc1nnsc1C(=O)N/N=C/c1cccc(C(F)(F)F)c1`, the “activity change, negative = growth inhibition” value was -5.29%.

On to `CCCn1c(SCC(=O)Nc2ccc(C)c(S(=O)(=O)N3CCOCC3)c2)n[nH]c1=O`, for which the “activity change, negative = growth inhibition” value was -12.2%.

As for `O=C(CN(C(=O)CNC(=O)c1cccs1)c1cccc(F)c1)NC1CCCCC1`, the “activity change, negative = growth inhibition” value is -5.97%.

Regarding `Cc1ccccc1CSCC(=O)NC(=O)NC(C)(C)C`, the “activity change, negative = growth inhibition” value was -25.3%.

As to `O=C(O)C1=C[C@H](c2cccs2)C[C@H](OCCCCO)O1`, the “activity change, negative = growth inhibition” value is -2.91%.

On to `CC(=O)Cn1ncc(N2CCOCC2)c(Br)c1=O`, for which the “activity change, negative = growth inhibition” value was 2.02%.

Regarding `COC(=O)[C@@]12C[C@@H](CC(=O)N3CCCCC3)C(=O)N(Cc3ccc4c(c3)OCO4)C1=CCC(C)(C)C2`, the Potency is 20.6 µM (active).

Regarding `Cc1ccc(-n2ncc3c(=O)[nH]cnc32)c(C)c1`, the “activity change, negative = growth inhibition” value was -1.23%.

For the molecule `Cc1cccc(C)c1OCC(O)CN1CCCCC1` (stereo unspecified), the “activity change, negative = growth inhibition” value is 4.81%.

Turning to `COc1cccc(CC(=O)Nc2nc(-c3ccc(OC)c(OC)c3)cs2)c1`, the Potency is 18.4 µM (active).

Take `Cc1ccc(S(=O)(=O)N2CCN(C(=O)COC(=O)CNC(=O)c3ccc(C(C)(C)C)cc3)CC2)c(C)c1`: the “activity change, negative = growth inhibition” value is 6.77%.

For `CCOc1ccc(NC(=O)C(CC(C)C)N2Cc3ccccc3C2=O)cc1` (stereo unspecified), the “activity change, negative = growth inhibition” value is -20.1%.

For `N/C(=N\c1nc2ccccc2o1)NC(=O)C(Cc1ccccc1)N1C(=O)c2ccccc2C1=O` (stereo unspecified), the “activity change, negative = growth inhibition” value is -28.8%.

Take `COc1ccc(F)cc1S(=O)(=O)Nc1ccc2c(c1)OCO2`: the “activity change, negative = growth inhibition” value was -6.78%.

Regarding `CCN(C[C@H]1N[C@@](CC)(C(=O)OC)[C@H]2C(=O)N(C)C(=O)[C@@H]12)C(=O)Nc1ccc(F)cc1`, the “activity change, negative = growth inhibition” value was -6.24%.

On to `CCn1c(SCC(=O)Nc2ccc(S(=O)(=O)Nc3onc(C)c3C)cc2)nnc1-c1ccccc1`, for which the “activity change, negative = growth inhibition” value was 4.75%.

In the case of `COc1ccc(C2Sc3ccccc3NC3=C2C(=O)c2ccccc23)c(OC)c1OC` (stereo unspecified), the Potency is 1.84 µM (active).

On to `O=C(COC(=O)C1CCN(S(=O)(=O)c2ccc3c(c2)OCCO3)CC1)Nc1ccccc1OC(F)F`, for which the “activity change, negative = growth inhibition” value was -20.5%.

Regarding `O=C(O)c1cc(Cl)c(Cl)cc1C(=O)Nc1cccc2ncccc12`, the “activity change, negative = growth inhibition” value was -3.56%.

With `CC1CCCCC12NC(=O)N(CC(=O)OCC(=O)NCc1ccc(F)cc1)C2=O` (stereo unspecified), the “activity change, negative = growth inhibition” value was 13%.

Turning to `CCc1ccc(-n2c(SCc3cc(=O)n4cc(Br)ccc4n3)nc3[nH]ncc3c2=O)cc1`, the Potency is 20.6 µM (active).

`CNc1cc(-c2c(OC)cccc2OC)ncn1`: the “activity change, negative = growth inhibition” value was 1.04%.

In the case of `CN(C)S(=O)(=O)c1ccc(Oc2ccc(S(=O)(=O)N(C)C)cc2)cc1`, the Potency was 18.4 µM (active).

Take `O=C1Nc2cc(Cl)c(Cl)cc2N(O)N1c1cc(Cl)cc(Cl)c1`: the “activity change, negative = growth inhibition” value was -19.7%.

`COCCc1nn2c(=O)cc(COC(=O)c3cc(OC)c(OC)c(OC)c3)nc2s1`: the “activity change, negative = growth inhibition” value was -13.2%.

In the case of `O=C(CCc1c[nH]c2ccccc12)NCCOc1ccccc1`, the “activity change, negative = growth inhibition” value was -22.9%.

With `CCOc1ccc(Cn2nnc(C(=O)Nc3ccc(OC)cc3OC)c2N)cc1`, the “activity change, negative = growth inhibition” value was -1.55%.

Consider `COc1ccccc1NC(=O)/C=C/C(N)=O`, for which the Potency is 2.91 µM (active).

`O=C1CCCc2c1nc(-c1cccc(Cl)c1)n2O`: the “activity change, negative = growth inhibition” value is -24.8%.

As for `COc1ccc(NC(=O)CCCC(=O)c2ccccc2)cc1`, the “activity change, negative = growth inhibition” value was -6.59%.

Consider `O=C(Nc1cccc2cccnc12)c1cccc2c(Br)cccc12`, for which the “activity change, negative = growth inhibition” value was -20.3%.

Turning to `N=c1c2c(-c3ccccc3)c(-c3ccccc3)n(Cc3ccccc3)c2ncn1CCCO`, the Potency is 18.4 µM (active).

Turning to `CCOc1cc(N2CCOCC2)c(OCC)cc1NC(=O)COc1cccc(Cl)c1`, the Potency is 2.59 µM (active).

For the molecule `CO/N=C(\N)c1ccc([N+](=O)[O-])cc1`, the “activity change, negative = growth inhibition” value was -16.8%.

As for `O=C(CCNC(=O)c1ccc([N+](=O)[O-])cc1)NC1CCCCC1`, the “activity change, negative = growth inhibition” value is -20.3%.

`Cc1cc(C)cc(NS(=O)(=O)c2ccc(F)cc2)c1`: the “activity change, negative = growth inhibition” value was -29.8%.

For `COc1ccc2c(C(=O)c3ccc(C)cc3)n(CCC(N)=O)[n+]([O-])c2c1`, the “activity change, negative = growth inhibition” value is -12.7%.

For `O=C(CSC1CC(=O)N(CCc2ccccc2)C1=O)Nc1ccc(Cl)cc1` (stereo unspecified), the “activity change, negative = growth inhibition” value is -19.9%.

For the molecule `COc1cccc2c1cc1c(=O)n(CC(=O)N3CCN(c4cccc(Cl)c4)CC3)nc(C)n12`, the “activity change, negative = growth inhibition” value was -0.785%.

On to `CN1CCN(CCNC(=O)Nc2ccc([N+](=O)[O-])cc2)CC1`, for which the “activity change, negative = growth inhibition” value was -27.3%.

In the case of `Fc1cccc(Cc2noc(CN3CCN(c4cnccn4)CC3)n2)c1`, the “activity change, negative = growth inhibition” value was -6.03%.

Regarding `Cc1noc(C)c1-c1ccc(C(=O)NCc2ccncc2)c2occc12`, the Potency is 8.2 µM (active).

Consider `CCn1cc(C(=O)NCCO)c(=O)c2cc(F)c(N3CCN(C)CC3)cc21`, for which the “activity change, negative = growth inhibition” value was 2.98%.
